Only some compounds are listed: those with a hit (about 4.7% of all), similar ones and a draw of the others.
ATXN viability – viability counter-screen for ATXN expression inhibitors; S2 cells (HEK-293 line with an ATXN2-luciferase reporter) viability, CellTiter-Fluor protease fluorescence, 24 h; Potency, µM (highest dose often 56.7 µM), hits mostly cytotoxic; 400,000 tested, 0.49% active; AID 651635; further: nearly all actives have a fitted effect of over 40% in size
HepG2 viability – HepG2 cytotoxicity, counter-screen for TGF-b inhibitors. HepG2 CAGA-GFP viability, ATP luminescence, 18 h. Potency, µM (doses to about 46.1 µM), hits mostly cytotoxic. 410,000 tested, 0.76% active. AID 588856
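CellTiter-Glo luminescence gave cytotoxicity after 18 hours at 37 degrees C. The cells were HepG2 CAGA-GFP in 1% FBS DMEM, stimulated with 500 pg/mL TGF-beta after compound addition. %Activity was normalised to no-cell wells (complete cell-killing) and DMSO (no toxicity), and curves were fitted and classified.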
DRD3 agonist – activates the human D3 dopamine receptor; 410,000 tested, 0.58% active; D3R DiscoveRx beta-arrestin cells, luminescence, 90 min; P35462; max activation, %; in the data active means max activation above about 30%
Target sequence (P35462 whole entry, looked up): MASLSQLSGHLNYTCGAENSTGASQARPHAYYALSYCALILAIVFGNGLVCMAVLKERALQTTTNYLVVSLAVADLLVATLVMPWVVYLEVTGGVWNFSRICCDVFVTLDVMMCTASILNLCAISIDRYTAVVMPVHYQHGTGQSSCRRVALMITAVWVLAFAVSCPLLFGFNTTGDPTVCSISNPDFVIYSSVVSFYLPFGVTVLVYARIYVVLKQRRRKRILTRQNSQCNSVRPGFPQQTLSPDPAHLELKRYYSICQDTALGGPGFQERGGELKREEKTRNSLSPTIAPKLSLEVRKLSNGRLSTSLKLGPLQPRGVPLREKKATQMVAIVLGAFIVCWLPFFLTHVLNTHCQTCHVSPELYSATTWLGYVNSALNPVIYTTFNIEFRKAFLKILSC
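Agonist-mode cell screen: cells plated at 1500/well and incubated overnight at 37 °C, then exposed to library compounds for 90 min at 37 °C. Detection reagent was added for 30–60 min at room temperature, and luminescence was read.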
DRD3 antagonist – antagonists of human D3 dopamine receptor; AID 652054; 360,000 tested, 2.5% active; P35462; D3R cells, DiscoveRx beta-arrestin luminescence, antagonist mode; stronger effect = lower value; max response, negative = inhibition, %; in the data active means max response below about -50%; inconclusive means no clear call, values can overlap the other calls
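Cells expressing the human receptor were seeded at 1500 cells/well, incubated overnight at 37 degrees C in 5% CO2, then exposed to library compounds with dopamine controls for 90 minutes at 37 degrees C before luminescent detection.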
ATXN2 expr inh – ATXN2 expression inhibition; HEK-293 ATXN2-luciferase reporter, luminescence, 24 h; AID 1745845; 360,000 tested, 0.72% active; Potency, µM (series often up to 57 µM), usual class: inhibitors; further: nearly all actives have a fitted effect of over 55% in size
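qHTS (up to 57 uM final) was run with 24 h compound exposure of reporter cells at 37 °C. Each well was multiplexed: SteadyGlo luminescence measured ATXN2-luciferase expression after a fluorogenic Gly-Phe-AFC viability readout (25 uM final).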
TGFb inhibitor – inhibitors of TGF-b signaling; HepG2 CAGA-GFP TGF-b/SMAD3 reporter, GFP fluorescence, 18 h; TGF-beta stimulated, 500 pg/mL final; Potency, µM (doses to about 46.1 µM), usual class: inhibitors; 410,000 tested, 1.2% active; AID 588855; further: nearly all actives have a fitted effect of over 65% in size
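Inhibition was scored as loss of TGF-beta-induced (500 pg/mL final, 18 hours, 37 degrees C) GFP in HEPG2 cells carrying a CAGA-GFP reporter, in DMEM with 1% FBS. Well GFP was summed per cell; Activity was normalised to unstimulated and stimulated DMSO wells, then concentration-response fitting.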
Each line names hits and unclear results; the compound was inactive in the other large screens; ! = not active in a repeat. Unless noted, the call rests on the fitted dose curve; in most records, active means well fitted curve in the direction sought with a large enough effect; inconclusive means small, poorly fitted or top-dose-only effect, or another doubt; inactive means no such curve, though single readings can be large; an effect the other way counts as inactive or inconclusive.

O=C(Nc1ccc(Cc2ccncc2)cc1)c1ccc([N+](=O)[O-])o1	DRD3 antagonist inconclusive, TGFb inhibitor 16µM
O=C(Nc1ccc(Cc2ccncc2)cc1)c1cccs1	DRD3 agonist 31
COc1ccc2oc(C(=O)Nc3ccc(S(=O)(=O)N(C)C4CCN(C)CC4)cc3)c(C)c2c1	ATXN viability inconclusive, HepG2 viability 13µM, ATXN2 expr inh inconclusive, TGFb inhibitor inconclusive
CN(C)c1ccc(/C=C2\CCc3cc(N)ccc32)cc1	none (no result: ATXN viability, DRD3 agonist, DRD3 antagonist, ATXN2 expr inh)
CCOC(=O)C1CCN(C(=O)CSc2cc(=O)n(CC)c3ccccc23)CC1	DRD3 antagonist -79
O=C(Nc1nc(-c2ccccc2)cs1)c1cccc([N+](=O)[O-])c1	DRD3 antagonist -69.1, TGFb inhibitor inconclusive
COc1ccccc1NS(=O)(=O)c1cccc(C(=O)N/N=C/c2ccc([N+](=O)[O-])o2)c1	ATXN viability inconclusive, ATXN2 expr inh inconclusive, TGFb inhibitor 7.1µM
Cc1sc2ccccc2[n+]1CCCCBr	TGFb inhibitor inconclusive (no result: ATXN viability, DRD3 agonist, DRD3 antagonist, ATXN2 expr inh)
CC(C)CCNC(=O)CSc1nc2ccccc2nc1Cc1ccccc1	ATXN viability inconclusive (no result: DRD3 antagonist)
COc1cccc(OC)c1C(=O)Nc1ccc2c(c1)Cc1ccccc1-2	none
COc1ccc(-c2noc(CCC(=O)N3CCN(c4ccccc4C(F)(F)F)CC3)n2)cc1	ATXN viability inconclusive, DRD3 agonist 31, ATXN2 expr inh inconclusive, TGFb inhibitor inconclusive
C[C@H]1CCC/C=C/[C@@H]2C[C@H](O)C[C@H]2[C@H](O)[C@H](S(=O)c2ccc(O)cc2)CC(=O)O1 (stereo partly specified)	ATXN viability inconclusive, ATXN2 expr inh inconclusive, TGFb inhibitor 0.13µM
CCCCCn1nc(C(=O)OCC(=O)c2c(N)n(C)c(=O)n(C)c2=O)c2ccccc2c1=O	none
COC(=O)c1cc(NC(=O)[C@H](CCS(C)(=O)=O)N2Cc3ccccc3C2=O)cc(C(=O)OC)c1	none (no result: DRD3 antagonist)
Cc1ccc(Nc2nc(N)nc(CSc3nc4ccccc4s3)n2)cc1	DRD3 agonist 45.2!, ATXN2 expr inh inconclusive, TGFb inhibitor 12.6µM (no result: ATXN viability)
O=C(NCc1nnc2n1CCN(Cc1ccc(C(F)(F)F)cc1)CC2)c1cccc(F)c1	none (no result: HepG2 viability, DRD3 agonist, DRD3 antagonist, ATXN2 expr inh, TGFb inhibitor)
COc1ccc(Cc2c(-c3ccco3)nc3ccc(Br)cn23)c(C)c1	HepG2 viability 16µM, ATXN2 expr inh inconclusive, TGFb inhibitor 16µM (no result: ATXN viability)
CCC(C)NCCOc1ccccc1C (stereo unspecified)	DRD3 antagonist -67
O=C(Nc1ccc(Cl)cn1)c1cccnc1	DRD3 antagonist -51
CCCCOc1ccc(C(=O)N2CCCC2C(=O)O)cc1 (stereo unspecified)	none
COC1CCC(N(C(=O)C2CCC(C)CC2)c2cc(C3=CCCCC3)sc2C(=O)O)CC1 (stereo unspecified)	none (no result: ATXN viability, HepG2 viability, DRD3 agonist, DRD3 antagonist, TGFb inhibitor)
CCN[C@@H]1C[C@H](N)[C@@H](OC2OC(CN)=CCC2N)[C@H](O)[C@H]1O[C@H]1OC[C@](C)(O)[C@H](NC)[C@H]1O (stereo partly specified)	DRD3 agonist 49 (no result: HepG2 viability, DRD3 antagonist, TGFb inhibitor)
Cn1c(N)c(C(=O)COC(=O)c2cc(-c3ccco3)nc3ccccc23)c(=O)n(C)c1=O	ATXN viability inconclusive
O=C(O)c1cccc(S(=O)(=O)Nc2ccc3oc(=O)sc3c2)c1	DRD3 antagonist -87
COc1ccc(OC)c(-n2c3c(cc(-c4nc(-c5ccc(Cl)cc5)cs4)c2=O)C(=O)CC(C)(C)C3)c1	none (no result: DRD3 antagonist)
COc1ccc(CCN2C(=O)CSC2=S)cc1OC	ATXN viability 22µM, ATXN2 expr inh inconclusive, TGFb inhibitor inconclusive
CCCc1ccc(Oc2cn[nH]c2-c2ccc(O)c(C)c2O)cc1	ATXN viability inconclusive, ATXN2 expr inh inconclusive, TGFb inhibitor inconclusive
COc1ccc(OCC(O)Cn2c(=N)n(CCN3CCCCC3)c3ccccc32)cc1 (stereo unspecified)	ATXN viability inconclusive, TGFb inhibitor inconclusive
Oc1ccc(N=Nc2c(O)ccc3ccccc23)cc1	ATXN viability inconclusive, HepG2 viability 14.1µM, DRD3 antagonist inconclusive, TGFb inhibitor inconclusive
O=C(CN1CCCC1)N/N=C/c1c(O)ccc2ccccc12	ATXN viability inconclusive, ATXN2 expr inh 2.8µM
CCCc1nc2c(s1)CCc1onc(-c3ccc(Br)cc3)c1-2	DRD3 agonist 42.9
